# Compounds without any hit were thinned out: in the full panel of roughly 83,000, 20% have a hit.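 Cell lines were cultured in 96-well plates, exposed to a single compound concentration, and assessed for percent growth 48 hours later.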 Activity calls are given as the source filed them. The calls were made as follows: active = growth percent below 10; inactive = the rest.
# Test system: SR leukemia
# Assay: NCI-60 one-dose screen, 48 h (100 = growth as untreated, 0 = no growth, -100 = all killed)
# Conditions: 10 µM unless noted
row,SMILES,growth
1,Cc1ccc(S(=O)(=O)c2nc(S(=O)(=O)c3ccc(C)cc3)c(N3CCC(O)CC3)s2)cc1,15.7% (inactive)
2,Cc1sc2c(c1C)C(c1ccc(Cl)cc1)=N[C@@H](CC(=O)NCCCCCNC(=O)COc1ccc(C3CCC(=O)NC3=O)cc1)c1nnc(C)n1-2 (some centres not stated),37.5% (inactive)
3,COc1ccc2c(c1)C(=N/N=C(\C)c1ccc(OC)c(S(N)(=O)=O)c1)C(=O)N2,83.2% (inactive)
4,COc1cc2oc(-c3cccc(C(=O)Nc4ccc(Cl)cc4)c3)cc(=O)c2c(OCCNC(=O)[C@H](CCC(=O)OC(C)(C)C)NC(=O)OC(C)(C)C)c1OC,72.9% (inactive)
5,COc1ccc(-c2nc3cc(C)ccc3n2CC(=O)N=Nc2c(O)[nH]c3ccc(Cl)cc23)cc1,-7.22% (active)
6,C=CC[N+](C)(C)CCn1c2ccccc2c2nc3cc(C)c(C)cc3nc21,85% (inactive)
7,O=C(c1ccc(OCCN2CCOCC2)cc1)C1[C@H](c2ccc(Cl)cc2)[C@@H](c2ccccc2)NC12C(=O)Nc1ccc(Br)cc12 (some centres not stated),-45.3% (active)
8,N#Cc1c(-c2ccc(Br)cc2)nc2n[nH]c(-c3ccc(Br)cc3)c2c1-c1ccc(F)cc1,80.7% (inactive)
9,Cc1ccccc1[C@H]1C(C(=O)c2ccc(Cl)cc2)C2(N[C@@H]1c1ccccc1)C(=O)Nc1ccc(Cl)cc12 (some centres not stated),-23.6% (active)
10,COc1cc(C2CC(c3cc(OC)c(OC)c(OC)c3)=NN2C(C)=O)ccc1OCc1ccccc1 (configuration not stated),32.1% (inactive)
11,Cc1cccc(NC(=O)[C@]23CCC(C)(C)CC2C2=CCC4[C@@]5(C)C[C@@H](O)[C@H](O)[C@@](C)(CO)C5CC[C@@]4(C)[C@]2(C)CC3)c1 (some centres not stated),-26% (active)
12,CC12CC[C@@H]3[C@]4(C)COC(c5cn[nH]c5-c5ccc(Cl)cc5)O[C@@H]4CC[C@@]3(C)[C@@H]1CC(C1=CCOC1=O)O2 (some centres not stated),16.5% (inactive)
13,S=c1c2ccccc2nc2n1CCc1c-2[nH]c2ccccc12,67.7% (inactive)
14,CCCCSc1nc(NCCc2c[nH]c3ccccc23)c(C#N)c(-c2ccccc2)n1,2.16% (active)
15,CC(C)c1sc(NC(=O)c2cc(NC(=O)c3cc(NC(=O)c4cscn4)cn3C)cn2C)nc1C(=O)NCCCN(C)C,-8.69% (active)
16,CC(=O)Nc1ccc(-n2cnc3ccc(-c4ccc(O)cc4)cc32)cc1,15.8% (inactive)

row,SMILES,growth
1,Cc1ccc(NCC(=O)Cn2cc(COc3ccc(C=Nc4cnc5ccccc5c4)cc3)nn2)cc1,103% (inactive)
2,Cc1ccc([C@H]2C(C(=O)c3ccc(Cl)cc3)C3(N[C@@H]2c2ccccc2)C(=O)Nc2ccc(Br)cc23)cc1 (some centres not stated),2.24% (active)
3,Cn1cc(-c2nnc(N)nc2-c2c[nH]c3ccc(Br)cc23)c2cc(Br)cnc21,23.8% (inactive)
4,O=C(c1ccccc1)c1ccc2nc(-c3ccc(F)cc3)[nH]c2c1,27.9% (inactive)
5,COc1ccc(-c2nc(SCC(C)C)nc(NCCc3c[nH]c4ccccc34)c2C#N)cc1,19.7% (inactive)
6,S=C(Nc1ccccc1)Nc1ccc(OCc2nc3ccccc3[nH]2)cc1,32.5% (inactive)
7,O=C(/C=C/Nc1ccc(Cl)cc1)c1ccc2c(c1)Nc1ccccc1S2,58.1% (inactive)
8,COc1ccc(C(=O)/C=C/c2ccc(OCc3ccc(F)cc3)c(OC)c2)cc1OC,7.52% (active)
9,COc1c(F)ccc(C(=O)Nc2ccc3nc(NC(=O)C4CCCN(S(=O)(=O)c5cccc(C(F)(F)F)c5)C4)sc3c2)c1F (configuration not stated),38.4% (inactive)
10,Cn1cc(-c2cc(N)n3nc(-c4c[nH]c5ccccc45)cc3n2)c2cccnc21,-32.9% (active)
11,Cc1ccc(C(=O)CSc2nc3ccc(C)cc3c(=O)n2-c2ccc(F)cc2)cc1,99.7% (inactive)
12,O=C(NNc1ccccc1)n1c(=O)c2ccccc2c(=O)n1-c1ccccc1,80.8% (inactive)
13,Cc1nc(Nc2ccccn2)sc1C(=O)CC(SCC(=O)Nc1ccc(Cl)cc1)c1ccccc1F (configuration not stated),12.6% (inactive)
14,O=c1onc(-c2cc3ccccc3nc2Cl)n1-c1cccc2ccccc12,16.8% (inactive)
15,N#Cc1c(-c2cccc(Cl)c2Cl)cc(-c2c[nH]c3ccccc23)[nH]c1=O,42.3% (inactive)
16,CC(=O)OC[C@@]1(C)C2CC[C@]3(C)C(CC=C4C5CC(C)(C)CC[C@]5(C(=O)Nc5ccc(Br)cc5)CC[C@]43C)[C@@]2(C)C[C@@H](OC(C)=O)[C@@H]1OC(C)=O (some centres not stated),32% (inactive)

# Reference: PubChem BioAssay (NCI)
